# Reference: PubChem BioAssay AID1220 (Sanford-Burnham Center for Chemical Genomics, 2008)
# About 1,300 (0.68%) of roughly 190,000 compounds were called active. No stated cut-off is given here; in the data, active means inhibition above about 50%; inactive means the rest. What follows is part of a selection rich in actives, with near analogues and random picks from the rest.
# Molecular target: Mannose-6-phosphate isomerase (Homo sapiens) (UniProt P34949)
# Test: MPI inhibition at elevated mannose 6-phosphate – biochemical, fluorescence intensity, high mannose 6-phosphate, primary screen (AID 1220)
# Details: recombinant PMI enzyme, coupled fluorescence intensity; at 20 µM; stronger effect = higher value
# Chain of Mannose-6-phosphate isomerase (Homo sapiens) (P34949 whole entry, looked up): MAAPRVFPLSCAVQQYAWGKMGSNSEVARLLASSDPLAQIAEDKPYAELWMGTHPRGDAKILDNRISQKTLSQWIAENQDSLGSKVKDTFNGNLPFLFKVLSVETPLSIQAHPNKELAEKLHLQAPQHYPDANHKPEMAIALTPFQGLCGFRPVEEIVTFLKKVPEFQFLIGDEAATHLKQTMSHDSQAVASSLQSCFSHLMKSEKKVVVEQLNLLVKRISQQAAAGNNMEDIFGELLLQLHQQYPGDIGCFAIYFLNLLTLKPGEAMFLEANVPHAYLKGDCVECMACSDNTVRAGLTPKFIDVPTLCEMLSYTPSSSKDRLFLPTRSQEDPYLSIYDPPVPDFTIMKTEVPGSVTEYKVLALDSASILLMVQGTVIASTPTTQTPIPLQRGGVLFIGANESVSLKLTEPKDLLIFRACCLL
row,Structure (SMILES),inhibition
1,O=C(O)c1ccccc1SCC(=O)N1CCc2ccccc21,-1.8% (inactive)
2,N#CC1=C2SCN(c3ccccc3)CN2C(=O)CC1c1cccs1 (stereo not drawn),-2% (inactive)
3,C=CCn1c(C(C)NC(=O)c2ccccc2C)n[nH]c1=S (stereo not drawn),2.2% (inactive)
4,CCC/C=N/NC(=O)c1cc(-c2ccccc2)nc2ccccc12,-2.1% (inactive)
5,CC(C)c1cc(Nc2cccc(O)c2)cc(C(C)C)c1O,53.6% (active)
6,CO[C@H]1C=CO[C@@]2(C)Oc3c(C)c(O)c4c(O)c(c(C=NN5CCN(C6CCCC6)CC5)c(O)c4c3C2=O)NC(=O)C(C)=CC=C[C@H](C)[C@H](O)[C@@H](C)[C@@H](O)[C@@H](C)[C@H](OC(C)=O)[C@@H]1C,73.8% (active)
7,Cc1ccc(C=Nc2ccc(N(C)C)cc2)o1,51.8% (active)
8,O=C(NCc1cccnc1)c1ccc(COc2ccccc2Br)o1,11.6% (inactive)
9,CCN1CCN(c2nc(-c3ccncc3)nc3ccccc23)CC1,6.3% (inactive)
10,CCC(C(=O)OCC(=O)Nc1cc(C)ccc1OC)c1ccccc1 (stereo not drawn),0.3% (inactive)
11,CC(=O)Nc1c(O)c2ccccc2[nH]c1=O,17.5% (inactive)
12,Brc1ccc(-c2noc(COc3ccc4c(c3)CCC4)n2)o1,14% (inactive)
13,N=C1S/C(=C\c2ccccc2F)C(=O)N1c1ccc(F)cc1,3.1% (inactive)
14,COc1ccc(NC(=S)Nc2ccc3nc(C)c(C)nc3c2)cc1,54.2% (active)
15,O=C(COC(=O)CCc1ccccc1)Nc1cc(S(=O)(=O)N2CCOCC2)ccc1N1CCCC1,7.1% (inactive)
16,Cc1ccc(-c2csc(NC(=O)COc3ccc(N(C)S(=O)(=O)c4ccc(C)cc4)cc3)n2)cc1,8.1% (inactive)
17,CCCNCC1C(Oc2ccc(Cl)cc2)C(=O)N1c1ccccc1C (stereo not drawn),-6% (inactive)
18,CN1CCN(CC(O)(c2ccc(Cl)cc2)c2ccc(Cl)cc2)CC1,55.4% (active)
19,CCOC(=O)c1c(-c2cccc([N+](=O)[O-])c2)csc1N,50.3% (active)
20,COc1cccc(N2CCN(c3ccc(S(=O)(=O)N4CCCC4)cc3)CC2)c1,18.6% (inactive)
21,N#CC1=C(N)OC2=C(C(=O)CCC2)C1c1ccsc1 (stereo not drawn),-1.2% (inactive)
22,CCOC(=O)c1c(C)n(C)c2ccc(O)c(CN3CCC(C)CC3)c12,22.9% (inactive)
23,CCn1c2ccccc2c2cc(NC(=O)CCCN3C(=O)CCC3=O)ccc21,-9.6% (inactive)
24,COc1ccc(CN2C(=O)Cc3c2nc(N)c2c(N)nc(N4CCCCC4)c(C#N)c32)cc1,37.8% (inactive)
25,O=C(C1CCCO1)N(c1ccc(F)cc1)C1C=CS(=O)(=O)C1 (stereo not drawn),52.9% (active)
26,Nc1cc2c(cc1C(=O)c1ccccc1F)OCCO2,13.3% (inactive)

row,Structure (SMILES),inhibition
1,Cc1cccc(NC(=O)Cn2nnc(-c3ccc(CN4CCCC4)cc3)n2)c1C,0.5% (inactive)
2,CCC1Cc2c(nc(N)c3c(N)nc(N4CCOCC4)c(C#N)c23)O1 (stereo not drawn),61.5% (active)
3,O=C(Nc1ccccc1)C1=C[C@@H](c2ccccc2)C[C@@H](OCc2ccc(CO)cc2)O1,15.7% (inactive)
4,COc1ccccc1Cn1c(/C=C/c2ccccc2)nc2ccccc21,4.9% (inactive)
5,COc1ccc(S(=O)(=O)NCCOc2ccccc2)cc1-n1cnnn1,7.4% (inactive)
6,CCOc1ccc(OCCCCNCCN)cc1,-2.4% (inactive)
7,COc1ccc2c(c1)CCC1C2=NN(/C(C)=C/C(C)=O)C1c1cccc(F)c1 (stereo not drawn),44.4% (inactive)
8,Cc1[nH]c2c(C)cccc2c1CCNC(=O)c1ccc2c(c1[N+](=O)[O-])C(=O)c1ccccc1C2=O,55.5% (active)
9,CCOc1ccccc1NC(=O)CCN(c1ccc(C)cc1)S(=O)(=O)c1ccccc1,5.3% (inactive)
10,Cc1ccccc1N=Nc1ccc(O)c2ncccc12,31.3% (inactive)
11,O=C(O)/C(=C\c1ccc(Br)cc1)c1ccc(S(=O)(=O)N2CCCCC2)s1,3.7% (inactive)
12,COC(=O)c1c(NC(=O)CN2C(=O)c3ccccc3C2=O)sc(Cc2ccc3c(c2)OCO3)c1C,1.6% (inactive)
13,NS(=O)(=O)c1cccc(NC(=O)CN2CCN(Cc3ccc4c(c3)OCO4)CC2)c1,10% (inactive)
14,CCOC(=O)c1cccc(-c2ccc(C=O)o2)c1,7.1% (inactive)
15,COc1ccc(C(=O)/C=C/c2ccccc2)c(O)c1,5.8% (inactive)
16,Cc1ccc(OC(=O)C(F)(F)F)c2c1NCCC2,11.5% (inactive)
17,Cc1nc(NCC2CCCO2)c2nnn(Cc3ccccc3)c2n1 (stereo not drawn),-3% (inactive)
18,O=C1c2ccccc2-c2onc3c(Oc4ccccc4)cc(O)c1c23,-4.7% (inactive)
19,COc1ccc(C(=O)NC(=S)NNC(=O)c2ccc(NC(=O)C(C)C)cc2)cc1,-10.9% (inactive)
20,O=C(CCNc1cccc(F)c1)c1cccc([N+](=O)[O-])c1,40.6% (inactive)
21,CNC(=O)/C(C#N)=C/c1ccc(-c2ccccc2[N+](=O)[O-])o1,61% (active)
22,CCCN(C(=O)CSc1nc2c(cnn2-c2ccccc2)c(=O)[nH]1)C1CCS(=O)(=O)C1 (stereo not drawn),-13.4% (inactive)
23,Cc1c(CN2CCCCC2)c(O)n(CCCO)c(=O)c1C#N,52.1% (active)
24,COc1ccc(N)cc1-n1c(C)ccc1C,64.2% (active)
25,O=C1/C(=C/c2ccco2)Cc2ccccc21,16% (inactive)
26,COc1cc(CN2CCC(C(=O)NC3CCCC3)CC2)cc(Br)c1O,14.6% (inactive)

row,Structure (SMILES),inhibition
1,CCc1ccc(-n2c(Cc3ccccc3)n[nH]c2=S)cc1,10.9% (inactive)
2,O=C(N1CCOCC1)N(CCN1CCOCC1)Cc1cccc2ccccc12,6.2% (inactive)
3,c1ccc(COc2ccc(OCCN3CCCC3)cc2)cc1,16.3% (inactive)
4,CCOC(=O)c1c(OCC)[nH]c2c1cc(O)c1ccccc12,54.7% (active)
5,Cc1ccccc1NC(=S)N1CCCC1,52.6% (active)
6,CN1CCC(N2CCCC(C(=O)O)C2)CC1 (stereo not drawn),-1.5% (inactive)
7,Cc1ccc(OCC(=O)c2cc(C)n(-c3ccccc3)c2C)c([N+](=O)[O-])n1,21.3% (inactive)
8,CC(C)c1ccc2oc(-c3cc(N)ccc3O)nc2c1,-12.6% (inactive)
9,COc1ccc(NC(=S)Nc2ccc3nsnc3c2)cc1,47% (inactive)
10,O=C1CN(CC(=O)N2CCCCC2)c2ccccc2O1,51.6% (active)
11,COc1cc(C2CC(=O)NC3=C2C(=O)CC(C)(C)C3)ccc1O (stereo not drawn),4.3% (inactive)
12,CCOc1cccc(OCCOc2ccc(C(=O)c3ccccc3)cc2)c1,10.2% (inactive)
13,O=C(NCC1CCCO1)C(c1ccc(F)cc1)N(CC1CCCO1)C(=O)c1ccc(-c2ccccc2)[nH]1 (stereo not drawn),-8.3% (inactive)
14,O=C(Nc1ccc2nsnc2c1)N1CCCCC1,24.1% (inactive)
15,Cc1c(Cl)cccc1Nc1nc(N)nc(CSCCO)n1,-1.1% (inactive)
16,CN(C)N1C(N)=C(C#N)C(c2cccs2)C2=C1CCCC2=O (stereo not drawn),33.2% (inactive)
17,Cc1ccc(/C=C/C2=NN(C)C(=O)CC2)cc1,-3.3% (inactive)
18,O=C(COc1cccnc1[N+](=O)[O-])NCc1ccco1,65.7% (active)
19,COCCNC(=O)c1c(N)n(-c2cccc(C)c2)c2nc3ccccc3nc12,25.9% (inactive)
20,COc1ccc(/C=N/Nc2nc(N3CCCC3)nc(N3CCCC3)n2)cc1,0.1% (inactive)
21,O=C(/C=C/c1ccc(-c2ccccc2[N+](=O)[O-])o1)c1ccc(F)cc1,34.1% (inactive)
22,CCc1ccc(N=c2c([N+](=O)[O-])nn(-c3ccccc3)n2O)cc1,2.1% (inactive)
23,Cc1nc2sc(C(c3ccccc3)N3CCOCC3)c(O)n2n1 (stereo not drawn),3.4% (inactive)
24,CCOC(=O)N/C(N)=N/c1nc2ccccc2s1,-3.7% (inactive)
25,CCn1c(SCC(=O)N2CCN(S(=O)(=O)c3ccccc3)CC2)nnc1-c1cccs1,-3.1% (inactive)
26,Cc1nc2ccccc2c(=O)n1/N=C/c1c(O)ccc2ccccc12,17.6% (inactive)

row,Structure (SMILES),inhibition
1,CCn1c(SCC(=O)N/N=C/C(C)=C/c2ccco2)nnc1-c1ccccc1,43.3% (inactive)
2,CCOC(=O)c1c(C)[nH]c2c1cc(O)c1ccccc12,61.2% (active)
3,Cc1cc(N2CCN(C)CC2)nc2ccc(NC(=S)N3CCN(c4ccc(F)cc4)CC3)cc12,29.1% (inactive)
4,Cc1cccc(-c2nc(CS(=O)CC(=O)N3CCCCC3)c(C)o2)c1 (stereo not drawn),5.1% (inactive)
5,CCOC(=O)N1CCN(C2=Nc3cccc4cccc2c34)CC1,58.5% (active)
6,CC(C)CN(C(=O)CN1CCN(c2ccc(F)cc2)CC1)c1c(N)n(CC(C)C)c(=O)[nH]c1=O,-8.7% (inactive)
7,CCN(CC)C(=S)NC(=O)c1ccc(Cl)cc1Cl,0.2% (inactive)
8,NC(=O)Cc1c[nH]c2cccc(O)c12,44.8% (inactive)
9,CN1/C(=C\C(=O)c2ccco2)c2ccccc2CC1(C)C,-4.8% (inactive)
10,Cc1cc(C)cc(NC(=S)Nc2ccc3cn[nH]c3c2)c1,21.3% (inactive)
11,COc1ccc(/C=C2/CCc3ccccc3C2=O)cc1OC,29.2% (inactive)
12,CCCCN(C)C(=O)c1cc2cc3cc(OC)ccc3nc2o1,16.4% (inactive)
13,OC1(c2cccs2)CN(c2ccccc2)C2=[N+]1CCCC2 (stereo not drawn),-12% (inactive)
14,Cc1ccc(-c2nc3c(c(=O)c4ccccc4n3C)c(=O)n2-c2ccccc2)cc1,0.4% (inactive)
15,CCOc1cc(NC(=S)NCCCN2CCOCC2)c(OCC)cc1NC(=O)c1cccs1,56.1% (active)
16,CCOC(=O)c1ccccc1NC(=O)COC(=O)C1=COCCO1,3.8% (inactive)
17,Cn1c(CN2CCCCC2)nc2cc(NC(=O)c3ccc(F)cc3)ccc21,10.4% (inactive)
18,Cc1cc(NC(=O)COC(=O)c2ccco2)no1,-0.8% (inactive)
19,CCCCNc1nc(CC)c2c(c1C#N)CCCC2,-5.9% (inactive)
20,Oc1ccc(CNc2ccccc2F)c2cccnc12,73.8% (active)
21,NC1=NC(=O)C(CC(=O)NCc2ccccc2)S1 (stereo not drawn),-10.3% (inactive)
22,CCOC(=O)c1c(C)oc2c1c(C=NCc1ccccn1)c(O)c1ccccc12,32.6% (inactive)
23,O=C(NC(=S)N1CCN(Cc2ccccc2)CC1)c1ccccc1,13% (inactive)
24,Cn1c(/C(C#N)=C/c2cccc(O)c2)nc2ccccc21,6.4% (inactive)
25,CNC(=O)CSc1nnnn1-c1cc(C)ccc1C,5.1% (inactive)
